Experimental data reported in PubChem BioAssay (NCATS).
Results filed as inconclusive are left out. Values without a mark were called inactive. Calls of active or inactive are those of the source. Unless noted, the call rests on the fitted dose curve; in most records, active means well fitted curve in the direction sought with a large enough effect in the repeat runs; inconclusive means weak or mixed curves; inactive means no such curve, though single readings can be large; an effect the other way counts as inactive or inconclusive.

Target: Calcium and integrin-binding protein 1 (Homo sapiens) (UniProt Q99828)
Test: Primary qHTS for Identification of Calcium Integrin Binding Protein 1 (CIB1) Competitor (AID 1508620; active means well fitted curve in the direction sought with a large enough effect; an effect the other way counts as inactive or inconclusive;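 further: GST tagged CIB1 binding a fluorescein labelled alphaIIb integrin peptide tracer; top concentration of the series differs between compounds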)
Conditions: CIB1-GST / FITC-alphaIIb peptide fluorescence polarization; series mostly up to 114 µM; activity change, negative = inhibition: at the top concentration
In short: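 Fluorescence polarization competition: GST-tagged CIB1 (1 uM final) preincubated with compound 15 min at room temperature, then FITC-labelled alphaIIb peptide (100 nM final) added. After 15 min at room temperature, polarization read at Ex 480/Em 540.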
On the % scale 0 is the no-effect control and ±100 the full control effect.

Calcium and integrin-binding protein 1 (Homo sapiens), sequence (Q99828 whole entry, looked up): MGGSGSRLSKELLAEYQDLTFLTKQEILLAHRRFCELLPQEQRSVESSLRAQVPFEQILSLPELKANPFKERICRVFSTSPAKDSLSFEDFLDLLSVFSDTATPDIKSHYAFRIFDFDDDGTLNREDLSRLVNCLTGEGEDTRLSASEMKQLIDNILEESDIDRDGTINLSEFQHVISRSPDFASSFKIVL

Row | Compound | activity change, negative = inhibition
1 | O=C(Nc1ccccc1)c1ccc(Nc2nnc(-c3ccc(O)cc3)c3ccccc23)cc1 | 1.48%
2 | CCO[C@H]1CN(C2CCC(O)(c3ccc4c(c3)OCO4)CC2)C[C@@H]1NC(=O)CNC(=O)c1cccc(C(F)(F)F)c1 (stereo partly drawn) | -3.85%
3 | CCOc1ccc(S(=O)(=O)N2CCCCCC2)c2ccccc12 | 5.18%
4 | N#Cc1cc(-c2ccnc(Nc3ccc(N4CCOCC4)cc3)n2)ccc1OC1CCOCC1 | -6.69%
5 | Nc1nccc(-c2c(-c3ccc(F)cc3)ncn2C2CCCCC2)n1 | 0.93%
6 | CCc1ccc(-c2nc(CSCC(=O)NCCc3ccccc3)c(C)o2)cc1 | -5.44%
7 | CC(C)(C)OC(=O)c1ncn2c1C(C)(C)Nc1ccccc1-2 | 1.74%
8 | Oc1cccc(C2NC(=S)Nc3cccc(F)c32)c1 (stereo not drawn) | 0.2%
9 | Cc1[nH]c(/C=C2\C(=O)Nc3cc(-c4ccccc4)ccc32)c(C)c1CCC(=O)O | 108%
10 | CC(C)S(=O)(=O)c1ccc2nccc(Nc3ccc4scnc4c3)c2c1 | 1.03%
11 | CC(C)c1ccc(-c2cc(=O)c3ccccc3o2)cc1 | 0.843%
12 | COCCN(C(=O)c1cc(OC)c(OC)c(OC)c1)c1nc(-c2ccccc2)cs1 | -1.37%
13 | CN(C)[C@@H]1CCc2[nH]c3ccc(NC(=O)c4ccc(F)cc4)cc3c2C1 | -7.47%
14 | COc1cccc(OCCCN)c1-c1cc(Nc2cnc(C#N)cn2)n[nH]1 | 4.73%
15 | Cc1c(NC(=O)c2cc3c(s2)CCCC3)cccc1-c1cn(C)c(=O)c(Nc2ccc(C3C(=O)N(C)CCN3C)cc2)n1 (stereo not drawn) | -9.86%
16 | COCC(=O)NC/C=C/c1ccc2ncnc(Nc3ccc(Oc4ccc(C)nc4)c(C)c3)c2c1 | 4.2%
17 | COc1ccc(OC)c(-c2ccc(NC(=O)c3ccncc3F)cc2)c1 | 0.805%
18 | O=c1cc(N2CCN(c3cccc(C(F)(F)F)c3)CC2)[nH]c(=O)n1C1CCCCC1 | -7.11%
19 | COc1cc2ncnc(Oc3ccc(CC(=O)Nc4cnn(C(C)C)c4)cc3)c2cc1OC | 0.102%
20 | CN(C)C(=O)Nc1cccc(-c2ccc(N(C)C)cc2)c1 | 0.991%

Row | Compound | activity change, negative = inhibition
21 | CC(C)[C@@H](c1ccc(C(F)(F)F)cc1CN(Cc1cc(C(F)(F)F)cc(C(F)(F)F)c1)c1nnn(C)n1)N1CCC(C(=O)O)CC1 | -10.1%
22 | COc1cc(-c2cn(C3CCc4c(F)cccc4N(CC(F)(F)F)C3=O)nn2)ccc1-n1cnc(C)c1 (stereo not drawn) | 3.78%
23 | COc1cc(F)c(C(C)C)cc1-c1ccc(C(F)(F)F)cc1CN1C(=O)OC(c2cc(C(F)(F)F)cc(C(F)(F)F)c2)C1C (stereo not drawn) | 2.49%
24 | CCCc1cc(C)n(C)c(=O)c1CN(C)C(=O)c1cc(-c2ccc(N3CCN(C(C)C)CC3)nc2)cc2c1cnn2C(C)C | 0.171%
25 | O=C(Nc1ccc(C(O)(C(F)(F)F)C(F)(F)F)cc1)c1ccc(C(F)(F)F)cc1 | 5.18%
26 | COc1cc2c(Nc3cc(F)c(Cl)c(Cl)c3)ncnc2cc1OCC1CCCN(C)CCC1 | 3.17%
27 | N#Cc1ccc2ncnc(NCCc3ccccc3)c2c1 | 1.5%
28 | Nc1cccc(CNC(=O)c2ccc(Oc3ccc(OCc4cccc(F)c4)cc3)nc2)c1 | 0.522%
29 | COc1ccc(-c2csc(NC(=O)[C@H]3CCCCN3S(=O)(=O)c3ccc(C)cc3)n2)cc1 | 1.62%
30 | NCCOc1cc(C(=O)Nc2cc(OCCN)c3ccccc3n2)nc(C(=O)Nc2cc(OCCN)c3ccccc3n2)c1 | -13.3%
31 | O=C(NCc1ccc(OC(F)(F)F)cc1)C1c2c(F)cccc2C(=O)N1CCc1ccccn1 (stereo not drawn) | 2.73%
32 | COc1ccc2nc(-c3cc(OC)c(OC)c(OC)c3)cc(C(=O)NCC(=O)Nc3ccc(C(C)=O)cc3)c2c1 | -5.61%
33 | CC(C)NC(=O)COc1cccc(-c2nc(Nc3ccc4[nH]ncc4c3)c3ccccc3n2)c1 | 0.979%
34 | CC(=O)N1CCN(CCOc2ccc(C3CCN(C4=Nn5c(nnc5C(F)(F)F)CC4)CC3)cc2)CC1 | 1.3%
35 | Nc1ncnc2c1c(-c1ccc(Oc3ccccc3)cc1)nn2[C@@H]1CCCNC1 | 1.83%
36 | O=S(=O)(Cc1ccccc1)Nc1ccc(-c2ccc3c(cnn3-c3ccc(F)cc3)c2)c(C(F)(F)F)c1 | 6.31%
37 | CCN(c1cc(-c2ccc(CN3CCOCC3)cc2)cc(C(=O)NCc2c(C)cc(C)[nH]c2=O)c1C)C1CCOCC1 | -0.525%
38 | CN(C)C(=O)Nc1cc(-c2ccccc2)ccc1N(C)C | 2.74%
39 | CCOc1cccc(NC(=O)c2ccc(N3CCCC3)c(C(F)(F)F)c2)c1 | -4.51%

Target: Cytochrome P450 2D6 (Homo sapiens) (UniProt P10635)
Test: Cytochrome P450 family 2 subfamily D member 6 (CYP2D6) small molecule antagonists: luciferase biochemical (cell-free) qHTS assay (AID 1645840); further: nearly all actives have a fitted effect of over 55% in size; further: potency means the concentration at half of the fitted maximal effect
Conditions: P450-Glo CYP2D6 enzyme, luciferin luminescence, 1 h; series mostly up to 57.4 µM; activity change, negative = inhibition: at the top concentration
In short: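 P450-Glo luminescent screen: recombinant CYP2D6 enzyme–proluciferin substrate mix preincubated with compound 10 min at room temperature, then NADPH regeneration added for 1 h at room temperature. Detection reagent added for 20 min; luciferin light read as relative luminescence units.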

Cytochrome P450 2D6 (Homo sapiens), sequence (P10635 whole entry, looked up): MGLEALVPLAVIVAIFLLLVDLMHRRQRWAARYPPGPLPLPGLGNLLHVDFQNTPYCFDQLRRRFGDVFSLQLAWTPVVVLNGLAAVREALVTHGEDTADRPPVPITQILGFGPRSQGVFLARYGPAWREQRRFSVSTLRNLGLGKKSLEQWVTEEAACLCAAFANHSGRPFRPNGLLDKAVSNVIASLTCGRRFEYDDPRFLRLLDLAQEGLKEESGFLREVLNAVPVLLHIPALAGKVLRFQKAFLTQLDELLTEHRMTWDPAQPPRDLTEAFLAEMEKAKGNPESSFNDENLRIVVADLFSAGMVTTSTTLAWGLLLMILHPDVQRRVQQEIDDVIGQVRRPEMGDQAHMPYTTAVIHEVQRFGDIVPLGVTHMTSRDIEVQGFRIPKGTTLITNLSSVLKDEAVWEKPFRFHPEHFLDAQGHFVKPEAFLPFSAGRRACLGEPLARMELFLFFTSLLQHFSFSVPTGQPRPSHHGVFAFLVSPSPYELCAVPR

Row | Compound | activity change, negative = inhibition | Potency
40 | O=C(Nc1ccccc1)c1ccc(Nc2nnc(-c3ccc(O)cc3)c3ccccc23)cc1 | -14.2% | –
41 | CCO[C@H]1CN(C2CCC(O)(c3ccc4c(c3)OCO4)CC2)C[C@@H]1NC(=O)CNC(=O)c1cccc(C(F)(F)F)c1 (stereo partly drawn) | – | 3.38 µM (active)
42 | CCOc1ccc(S(=O)(=O)N2CCCCCC2)c2ccccc12 | -23.6% | –
43 | N#Cc1cc(-c2ccnc(Nc3ccc(N4CCOCC4)cc3)n2)ccc1OC1CCOCC1 | 1.36% | –
44 | Nc1nccc(-c2c(-c3ccc(F)cc3)ncn2C2CCCCC2)n1 | – | 15.1 µM (active)
45 | CCc1ccc(-c2nc(CSCC(=O)NCCc3ccccc3)c(C)o2)cc1 | – | 15.1 µM (active)
46 | CC(C)(C)OC(=O)c1ncn2c1C(C)(C)Nc1ccccc1-2 | -7.35% | –
47 | Oc1cccc(C2NC(=S)Nc3cccc(F)c32)c1 (stereo not drawn) | – | 7.56 µM (active)
48 | Cc1[nH]c(/C=C2\C(=O)Nc3cc(-c4ccccc4)ccc32)c(C)c1CCC(=O)O | -2.37% | –
49 | CC(C)S(=O)(=O)c1ccc2nccc(Nc3ccc4scnc4c3)c2c1 | – | 10.7 µM (active)
50 | CC(C)c1ccc(-c2cc(=O)c3ccccc3o2)cc1 | – | 15.1 µM (active)
51 | COCCN(C(=O)c1cc(OC)c(OC)c(OC)c1)c1nc(-c2ccccc2)cs1 | 7.34% | –
52 | CN(C)[C@@H]1CCc2[nH]c3ccc(NC(=O)c4ccc(F)cc4)cc3c2C1 | -26.9% | –
53 | COc1cccc(OCCCN)c1-c1cc(Nc2cnc(C#N)cn2)n[nH]1 | – | 6.74 µM (active)
54 | Cc1c(NC(=O)c2cc3c(s2)CCCC3)cccc1-c1cn(C)c(=O)c(Nc2ccc(C3C(=O)N(C)CCN3C)cc2)n1 (stereo not drawn) | -11.2% | –
55 | COCC(=O)NC/C=C/c1ccc2ncnc(Nc3ccc(Oc4ccc(C)nc4)c(C)c3)c2c1 | – | 10.7 µM (active)
56 | COc1ccc(OC)c(-c2ccc(NC(=O)c3ccncc3F)cc2)c1 | 14.2% | –
57 | O=c1cc(N2CCN(c3cccc(C(F)(F)F)c3)CC2)[nH]c(=O)n1C1CCCCC1 | -0.412% | –
58 | COc1cc2ncnc(Oc3ccc(CC(=O)Nc4cnn(C(C)C)c4)cc3)c2cc1OC | 3.33% | –
59 | CN(C)C(=O)Nc1cccc(-c2ccc(N(C)C)cc2)c1 | – | 21.3 µM (active)

Row | Compound | activity change, negative = inhibition | Potency
60 | CC(C)[C@@H](c1ccc(C(F)(F)F)cc1CN(Cc1cc(C(F)(F)F)cc(C(F)(F)F)c1)c1nnn(C)n1)N1CCC(C(=O)O)CC1 | – | 12 µM (active)
61 | COc1cc(-c2cn(C3CCc4c(F)cccc4N(CC(F)(F)F)C3=O)nn2)ccc1-n1cnc(C)c1 (stereo not drawn) | – | 26.8 µM (active)
62 | COc1cc(F)c(C(C)C)cc1-c1ccc(C(F)(F)F)cc1CN1C(=O)OC(c2cc(C(F)(F)F)cc(C(F)(F)F)c2)C1C (stereo not drawn) | 25.9% | –
63 | CCCc1cc(C)n(C)c(=O)c1CN(C)C(=O)c1cc(-c2ccc(N3CCN(C(C)C)CC3)nc2)cc2c1cnn2C(C)C | 1.37% | –
64 | O=C(Nc1ccc(C(O)(C(F)(F)F)C(F)(F)F)cc1)c1ccc(C(F)(F)F)cc1 | – | 19 µM (active)
65 | COc1cc2c(Nc3cc(F)c(Cl)c(Cl)c3)ncnc2cc1OCC1CCCN(C)CCC1 | – | 16.9 µM (active)
66 | N#Cc1ccc2ncnc(NCCc3ccccc3)c2c1 | – | 15.1 µM (active)
67 | Nc1cccc(CNC(=O)c2ccc(Oc3ccc(OCc4cccc(F)c4)cc3)nc2)c1 | -15.7% | –
68 | COc1ccc(-c2csc(NC(=O)[C@H]3CCCCN3S(=O)(=O)c3ccc(C)cc3)n2)cc1 | 3.46% | –
69 | NCCOc1cc(C(=O)Nc2cc(OCCN)c3ccccc3n2)nc(C(=O)Nc2cc(OCCN)c3ccccc3n2)c1 | 0.328% | –
70 | O=C(NCc1ccc(OC(F)(F)F)cc1)C1c2c(F)cccc2C(=O)N1CCc1ccccn1 (stereo not drawn) | – | 10.7 µM (active)
71 | COc1ccc2nc(-c3cc(OC)c(OC)c(OC)c3)cc(C(=O)NCC(=O)Nc3ccc(C(C)=O)cc3)c2c1 | 3.47% | –
72 | CC(C)NC(=O)COc1cccc(-c2nc(Nc3ccc4[nH]ncc4c3)c3ccccc3n2)c1 | – | 2.68 µM (active)
73 | CC(=O)N1CCN(CCOc2ccc(C3CCN(C4=Nn5c(nnc5C(F)(F)F)CC4)CC3)cc2)CC1 | -12.3% | –
74 | Nc1ncnc2c1c(-c1ccc(Oc3ccccc3)cc1)nn2[C@@H]1CCCNC1 | – | 15.1 µM (active)
75 | O=S(=O)(Cc1ccccc1)Nc1ccc(-c2ccc3c(cnn3-c3ccc(F)cc3)c2)c(C(F)(F)F)c1 | 3.49% | –
76 | CCN(c1cc(-c2ccc(CN3CCOCC3)cc2)cc(C(=O)NCc2c(C)cc(C)[nH]c2=O)c1C)C1CCOCC1 | – | 23.9 µM (active)
77 | CN(C)C(=O)Nc1cc(-c2ccccc2)ccc1N(C)C | -10.2% | –
78 | CCOc1cccc(NC(=O)c2ccc(N3CCCC3)c(C(F)(F)F)c2)c1 | -28.6% | –
